This note sets out measurements from PubChem BioAssay AID1037 (National Center for Advancing Translational Sciences (NCATS), 2008).

The nature of this assay: NSCLC 2 Cell Viability Secondary Assay for qHTS Assay for Epigenetic Modulators. The settings on record: NSCLC 2 viability, MTS absorbance, 4 days. The text has this:
NIH Molecular Libraries Screening Centers Network [MLSCN] NIH Chemical Genomics Center [NCGC] MLSCN Grant: 1 X01 MH079860-01 Assay Provider: Elisabeth D. Martinez, University of Texas SW Medical Center NCGC Assay Overview: This secondary assay characterizes selected actives identified in the qHTS of the Locus Derepression (LDR) assay (PubChem AID 597). The LDR assay detects the derepression of a GFP reporter that is stably integrated in a region of the genome of murine c127i mammary cells that is presumably silenced. Compounds that cause derepression of the locus to express GFP are identified by enumerating GFP positive cells using a laser-scanning microplate cytometer. Selected LDR actives were assayed for killing of NSCLC 2, a patient-derived nonsmall cell lung carcinoma line. Known epigenetic drugs, like histone deacetylase inhibitors, can block cancer cell growth. NSCLC 2 cell viability was measured using Cell Titer 96 AQueous One (Promega), an assay which detects the ability of metabolically active cells to reduce a tetrazolium salt substrate (MTS), into a soluble formazan product that can be measured by colorimetry.
NCGC Assay Protocol Summary NSCLC 2 cells were plated in 96-well flat bottom tissue culture dishes (Corning) and grown overnight at 37 C and 5% CO2, then treated with compounds, incubated 4 days, and assayed for viability using the Cell Titer 96 AQueous One kit (Promega) according to the manufacturer's protocol. Absorbance at 490 nm and 650 nm (reference) was measured by a Spectra Max (Molecular Devices). Data were normalized to the untreated control (100% viability). Each cell line was tested in one or two independent assays, each containing 4 or 8 replicates. For further details, see R.L. Johnson, W. Huang, A. Jadhav, C.P. Austin, J. Inglese, E.D. Martinez, A Quantitative High-Throughput Screen Identifies Potential Epigenetic Modulators of Gene Expression, Analytical Biochemistry (2007), doi: 10.1016/j.ab.2007.12.028
A general note: In qHTS, concentration-response curves come from the screen itself.

Active and inactive are the calls of the source. Calls follow the shape of the full dose curve.

Turning to `CC(/C=C/C(=O)NO)=C\[C@@H](C)C(=O)c1ccc(N(C)C)cc1`, the Potency was 40 nM (active).
Turning to `CC(C)C(=O)NC(c1ccc(N(C)C)cc1)c1ccc2cccnc2c1O` (stereo not drawn), the Potency is 200 nM (active).
On to `CC(C)C(=O)NC(c1ccco1)c1cc([N+](=O)[O-])c2cccnc2c1O` (stereo not drawn), for which the Potency was 6000 nM (active).
In the case of `CN1C(=S)SC(c2ccccc2)N(C)C1c1ccccc1` (stereo not drawn), the result was inactive.
Turning to `O=C(CSc1cccc2cccnc12)N1CCCC1`, the compound was classed as inactive.
For `CC(C)C(=O)NC(c1ccco1)c1ccc2cccnc2c1O` (stereo not drawn), the Potency is 800 nM (active).
With `O=C(CSc1cccc2cccnc12)NCc1ccccc1`, the compound was classed as inactive.
Turning to `O=Nc1ccc(O)c2ncccc12`, the Potency is 1000 nM (active).
